# Bioassay records: PubChem, National Center for Advancing Translational Sciences (NCATS)
# Only some compounds are listed: those with a hit (about 10% of all), similar ones and a draw of the others.
# VP16 counter – VP16 counterscreen qHTS for inhibitors of ROR gamma transcriptional activity | Drosophila S2 Gal4-VP16 UAS-luciferase, luminescence, 20 h | Potency, µM (top dose mostly 53.6 µM), for the others: at the top dose activity, negative = inhibition, most hits filed as inhibitors | 310,000 compounds, 3.5% hits | AID 2546, 2010;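 note: Gal4-VP16 expression switched on by copper sulfate through the metallothionein promoter; % is set by controls: 0 for no effect and ±100 for the full control effect; nearly all actives have a fitted effect of over 50% in size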
# SW480 rerep – A quantitative high throughput screen for small molecules that induce DNA re-replication in SW480 colon adenocarcinoma cells; AID 624297, 2012; Potency, µM (doses to about 46.1 µM), for inactives: top-dose re-replication activation, most hits filed as activators; SW480 DNA re-replication, Hoechst DNA content imaging, 48 h; 340,000 compounds, 1.8% hits; note: % of control where 0% means no effect; nearly all actives have a fitted effect of over 55% in size
#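 Cells (250 per well) received 23 nL compound or DMSO by pin tool and were kept 48 hr at 37 C, 5% CO2. Nuclei were then stained with Hoechst for 40 min and scanned for DNA content.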
# KB-V1 MDR tox – qHTS assay for MDR1-selective chemotherapeutics: Primary screen using the drug-selected MDR subline cells KB-V1; 400,000 compounds, 3.4% hits; KB-V1 MDR cells viability, CellTiter-Glo, 72 h; Potency, µM (highest dose often 46.1 µM), most hits filed as cytotoxic; note: % is set by controls: 0 for no effect and ±100 for the full control effect; nearly all actives have a fitted effect of over 60% in size
#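 Cells of the MDR subline KB-V1 are plated, dosed with compound at multiple concentrations, and incubated 72 h at 37 degrees C; CellTiter-Glo is then added and luminescence read after 10 min.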
# RORg inh – qHTS for inhibitors of ROR gamma transcriptional activity; Nuclear receptor ROR-gamma (Mus musculus), P51450; Drosophila S2 Gal4-RORgamma UAS-luciferase reporter, 20 h; Potency, µM (titrated, usually from 53.6 µM), for the others: top-dose activity change, negative = inhibition, hits mostly inhibitors; 310,000 compounds, 5.4% hits; AID 2551, 2010; note: % is set by controls: 0 for no effect and ±100 for the full control effect; nearly all actives have a fitted effect of over 60% in size
# Target sequence (P51450 whole entry, looked up, the tested form may be a part): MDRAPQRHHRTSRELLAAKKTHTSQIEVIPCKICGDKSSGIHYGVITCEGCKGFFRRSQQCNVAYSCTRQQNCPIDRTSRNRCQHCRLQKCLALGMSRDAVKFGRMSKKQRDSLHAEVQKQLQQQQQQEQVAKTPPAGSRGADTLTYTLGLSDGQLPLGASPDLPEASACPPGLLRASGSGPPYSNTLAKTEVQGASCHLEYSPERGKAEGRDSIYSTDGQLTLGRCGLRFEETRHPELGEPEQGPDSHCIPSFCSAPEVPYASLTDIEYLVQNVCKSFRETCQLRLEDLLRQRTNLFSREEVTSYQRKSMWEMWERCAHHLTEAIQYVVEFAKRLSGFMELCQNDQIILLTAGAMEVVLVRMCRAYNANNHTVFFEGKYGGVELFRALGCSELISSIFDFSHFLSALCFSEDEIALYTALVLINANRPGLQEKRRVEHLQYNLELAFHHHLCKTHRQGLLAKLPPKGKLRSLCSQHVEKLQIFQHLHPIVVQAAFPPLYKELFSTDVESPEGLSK
#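 Schneider cells (Drosophila), stable Gal4 DBD–ROR gamma + UAS-luc; 1 hr cmpd preincubation; Cu2+ induction 700 uM final; 20 hr ambient; luminescence.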
# KB-3-1 tox – qHTS assay for MDR1-selective chemotherapeutics: Primary screen using the parental adenocarcinoma cell KB-3-1; KB-3-1 viability, CellTiter-Glo ATP luminescence, 72 h; Potency, µM (highest dose often 46.1 µM), usual class: cytotoxic; 400,000 compounds, 1.4% hits; AID 1347075, 2019; note: % is set by controls: 0 for no effect and ±100 for the full control effect; nearly all actives have a fitted effect of over 60% in size
#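 Luminescent ATP read-out (CellTiter-Glo) measures survival of drug-naive KB-3-1 cells after 72 h compound exposure at 37 °C. Titration series was screened from lowest to highest concentration, with DMSO vehicle plates as background controls.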
# MCF10A rerep – A quantitative high throughput screen for small molecules that induce DNA re-replication in MCF 10a normal breast cells. AID 624296, 2012. Potency, µM (titrated, usually from 46.1 µM), for inactives: at the highest dose activity, positive = re-replication, actives largely listed as activators. 350,000 compounds, 2.9% hits. MCF 10A DNA re-replication, Hoechst nuclear intensity, 48 h; note: % of control where 0% means no effect; nearly all actives have a fitted effect of over 50% in size
# * = called active by the depositor; i = inactive; ? = inconclusive; nt = no result shown; [ ] = another dose, or the depositor's remark. Calls come from the whole dose curve; as a rule, active = well fitted curve in the direction sought with a large enough effect; inconclusive = small, poorly fitted or top-dose-only effect, or another doubt; inactive = no such curve, though single readings can be large; an effect the other way counts as inactive or inconclusive. Potency is the fitted concentration of half-maximal effect.
SMILES,VP16 counter,SW480 rerep,KB-V1 MDR tox,RORg inh,KB-3-1 tox,MCF10A rerep
CSc1nsc(/C=C/Nc2ccc(C)c(C)c2)c1C#N,-5%,18µM*,i,44%,i,1.2µM*
Cc1ccc(-c2csc(NC(=O)C3CC(=O)N(c4ccc5c(c4)OCCO5)C3)n2)o1 (centres undefined),nt,nt,i,nt,?,nt
Clc1ccccc1Cn1c(/C=C/c2ccco2)nc2ccccc21,?,nt,13µM*,11µM*,?,18µM*
COc1ccc(-c2nnc(SCC(=O)Nc3ncc(C)s3)n2-c2ccccc2)cc1OC,-23%,16µM*,?,?,21µM*,13µM*
O=C(NCC(=O)N(c1ccc(F)cc1)C(C(=O)NC1CCCCC1)c1cccnc1)c1ccco1 (centres undefined),-3%,-3%,i,6%,i,-4%
O=C(Cc1ccccc1)NC1CCN(Cc2ccccc2)CC1,1%,1%,i,-16%,i,8%
COc1ccc(C(=O)/C=C2\Sc3ccccc3N2C)cc1,?,?,?,?,i,?
CC1Cc2ccccc2N1C(=O)CSc1ccccc1 (centres undefined),17%,-8%,16µM*,5%,i,-3%
Cc1nn(-c2ccccc2)c(Cl)c1/C=C1\SC(=S)NC1=O,-5%,21µM*,i,?,i,10µM*
C[C@@H]1CN([C@H](C)CO)C(=O)CCCn2cc(nn2)CO[C@H]1CN(C)C(=O)c1ccccc1,nt,nt,i,nt,i,nt
C=CCn1c(N)c(C(=O)Nc2ccccc2)c2nc3ccccc3nc21,2%,22%[9.22 µM],i,-43%,?,5.6µM*
CNS(=O)(=O)c1cn(CC(=O)N2CCN(c3ccc(C)cc3C)CC2)cc1S(=O)(=O)NC,nt,nt,i,nt,i,nt
CSc1ccccc1-c1nc(-c2ccncc2)no1,10%,-6%,?,-6%,i,13%
COc1cccc(N2CCN(c3ncnc4c3[nH]c3ccc(F)cc34)CC2C)c1 (centres undefined),7.1µM*,?,?,?,?,?
Cc1ccc(-c2ccc(/C=C3\SC(N4CCOCC4)=NC3=O)o2)cc1,-7%,18µM*,i,18%,i,23µM*
Cc1ccc(Cn2c(=N)c(C(=O)NCc3ccco3)cc3c(=O)n4ccccc4nc32)cc1,-6%,3.5µM*,i,-15%,?,11µM*
c1ccc(-c2c[nH]c3[n+]2CCCCC3)cc1,?,-3%,?,22µM*,i,16%
O=C(CCC(=O)c1ccc(Oc2ccccc2)cc1)Nc1ccc(Cl)cc1Cl,0%,5.8µM*,i,-1%,i,?
C=CCNC(=S)N/N=C/c1ccccc1OCCOc1ccccc1,5µM*,?,i,2.5µM*,i,-9%
c1ccc(SC23CCCCN(CCC2)[C@]32CO2)cc1 (some centres undefined),nt,nt,i,nt,i,nt
Cc1ccc(/C=N/NC(=O)CSc2nc3ccccc3c(=O)n2-c2ccccc2C)s1,?,0.52µM*,10µM*,?,?,-35%
COc1cc([C@@H]2CC(=O)c3c(O)cc(O)cc3O2)ccc1O,7%,nt,nt,2%,nt,nt
Cc1ccc(NC(=O)[C@H](Cc2ccccc2)NC(=O)[C@@H]2Cc3ccccc3CN2)c(C)c1,-2%,-7%,i,-7%,i,2%
Cc1ccc2ccccc2c1C(O)c1ncc(-c2ccccc2Cl)[nH]1 (centres undefined),nt,nt,i,nt,i,nt
Nc1ccc(C(=O)N2CCN(S(=O)(=O)c3ccc4c(c3)OCCCO4)CC2)cc1[N+](=O)[O-],nt,9%,?,nt,?,-8%
SMILES,VP16 counter,SW480 rerep,KB-V1 MDR tox,RORg inh,KB-3-1 tox,MCF10A rerep
Cc1ccc(NC(=O)CCN2CCN(C/C=C/c3ccccc3)CC2)cc1,1%,?,i,-16%,i,?
COc1cccc(CNC(=O)C(C)n2ncn3cccc3c2=O)c1OC (centres undefined),nt,nt,i,nt,i,nt
O=C(c1ccc(Cl)c(S(=O)(=O)N2CCCCC2)c1)N1CCCCC1,22%,-11%,i,-12%,i,10%
CCc1ccccc1NC(=O)CN1C(=O)COc2ccc(S(=O)(=O)Nc3ccccc3)cc21,nt,nt,i,nt,i,nt
c1ccc2oc(-c3[nH]ncc3CN3CCSCC3)cc2c1,-3%,-7%,i,-19%,i,11%
O=C(N/N=C/c1ccc(O)cc1)Nc1cccc2nsnc12,2%,15µM*,i,?,?,?
CCOn1c(-n2nc(C)cc2C)nc2ccccc2c1=O,6%,-3%,i,-35%,i,6%
CSCC[C@H](NC(=O)[C@H](Cc1ccccc1)NC[C@@H](NC[C@@H](N)CS)C(C)C)C(=O)O,1%,nt,nt,23%,nt,nt
Cn1c(O)c(N=NC(=O)c2ccco2)c2ccccc21,?,31%,i,?,i,?
O=c1c2cc3c(cc2n(Cc2ccccc2)c(=O)n1Cc1nc(-c2ccccc2)no1)OCO3,nt,nt,i,nt,i,nt
COc1ccc(CCN2C(=O)c3[nH]nc(-c4ccccc4O)c3C2c2cccc(Cl)c2)cc1 (centres undefined),?,4%[9.22 µM],?,?,18µM*,?
CCOC(=O)c1c(C)[nH]c(C(=O)COC(=O)CCSc2ccccc2)c1C,20%,14%,1.6µM*,5%,?,29%
Cc1ccc(Cn2c(C(CO)Nc3nc(-c4ccc(F)cc4)cs3)nc3ccccc32)cc1 (centres undefined),nt,18%,i,nt,16µM*,?
O=C(Cc1ccccc1)Nc1ccc(C(=O)NCC2COc3ccccc3O2)cc1 (centres undefined),?,0%,i,?,i,-15%
O=C1C(=C(c2ccccc2)N2CCOCC2)Cc2ccccc21,nt,nt,?,nt,7.3µM*,nt
Cc1ccc(C(=O)N/C(=C\c2ccco2)C(=O)NCc2cccnc2)cc1,4%,-9%,i,26%,i,0%
CC(O)/C=C/c1ccc2ccccc2n1 (centres undefined),-5%,?,?,?,?,18µM*
Cc1c(O)ccc(NS(=O)(=O)c2ccccc2)c1C,-8%,-1%,i,5%,i,-2%
COc1ccc(CCNc2c3ccccc3nc3ccccc23)cc1OC,?,0.92µM*,?,-29%,?,6.5µM*
O=C(NCC1CCCO1)C(c1cccs1)N(Cc1ccccc1)C(=O)c1ccc(-c2ccccc2)[nH]1 (centres undefined),-9%,25%,3.7µM*,?,i,26%
CNC(=S)NC12CC3CC(CC(C3)C1)C2,7.9µM*,2%,i,2.5µM*,i,9%
O=C1[C@H]2[C@H]3[C@H](O)[C@H](O)C/C(=N/OC[C@@H](O)COCc4ccco4)[C@H]3CC[C@@H]2C(=O)N1c1cccc(Oc2ccccc2)c1,-15%[10 µM],nt,nt,11%[10 µM],nt,nt
